The text below walks through data of PubChem BioAssay.

SMILES strings stand for the structures. The source made the active and inactive calls.

A short description of assay [1]: small molecules captured by biotinylated probe aFSTL3 – biochemical, small-molecule microarray, fluorescence 635/667, stem cell growth factor project, primary screen (AID 1064).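 Note: measures binding of the biotinylated anti-FSTL3 antibody to printed compounds.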 The note with it: higher = more signal.
Assay [2] is described as follows: binders from COS7 lysate, DM2A8 probe, primary screen, torsin A project, cell lysate, small-molecule microarray, fluorescence 635/667 (AID 1065). To be noted: higher = more signal, COS7 lysate expressing mutant human TOR1A.
Assay [3] in a line: small molecules captured by biotinylated probe aFGF2 – biochemical, small-molecule microarray, fluorescence 635/667, stem cell growth factor project, primary screen (AID 1067).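 Note: measures binding of biotinylated aFGF2 protein to printed compounds on slides; z-score merges feature fluorescence and signal-to-noise across triplicate slides.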 To be noted: higher = more signal.
Assay [4] is described as follows: small molecules captured by biotinylated probe aFGF10 – biochemical, small-molecule microarray, fluorescence 635/667, stem cell growth factor project, primary screen (AID 1071).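 Note: score merges 667 nm spot intensity and signal to noise from triplicate slides.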 The note with it: higher = more signal.
Assay [5] addresses Neurogenic locus notch homolog protein 2 (Homo sapiens) (UniProt Q04721). Nature of the assay: small molecules binding Notch2 protein – biochemical, small-molecule microarray, 635 nm fluorescence, stem cell growth factors, primary screen (AID 1073). The note with it: higher = more signal.
The target of assay [6] is Pro-neuregulin-1, membrane-bound isoform (Homo sapiens) (UniProt Q02297). Description: small molecules binding neuregulin-1 protein – biochemical, small-molecule microarray, fluorescence 635/667, psychiatric disease protein project, primary screen (AID 1075).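 Note: score combines 667 nm spot fluorescence with signal to noise.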 The note with it: NRG1 binding, 635 nm fluorescence, higher = more signal.
The subject of assay [7] is Neuregulin-1 EGF-like domain. Nature of the assay: small molecules binding NRG1 EGF domain – biochemical, small-molecule microarray, 635 nm fluorescence, primary screen (AID 1081).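 Note: binding of the protein to compounds printed on small-molecule microarray slides.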 The note with it: higher = more signal.
A short description of assay [8]: FRG1 expression reporter modulators in myotubes – cell-based, C2C12 myotubes, firefly/Renilla luciferase, luminescence, FRG1 inhibition for FSHD, primary screen (AID 1084). The note with it: FRG1 promoter luciferase, higher = more signal, called active from +8 up or from −8 down.
The nature of assay [9]: small molecules captured by biotinylated probe aFST – biochemical, small-molecule microarray, fluorescence 635/667, stem cell growth factor project, primary screen (AID 1086).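 Note: score merges 667 nm fluorescence with signal-to-noise of each printed compound spot.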 To be noted: higher = more signal.
Assay [10] in a line: binders of probe aHhip on microarray, primary screen, stem cell growth factor project, biochemical, small-molecule microarray, fluorescence 635/667 (AID 1087).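 Note: score merges spot fluorescence at 667nm with spot signal to noise ratio.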 To be noted: higher = more signal.
The test system of assay [11] is PRMT1 (protein arginine N-methyltransferase 1). Description: small molecules binding arginine methyltransferase PRMT1 – biochemical, small-molecule microarray, 635 nm fluorescence, primary screen (AID 1088).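 Note: binding of Prmt1 protein to compounds spotted on small-molecule microarray slides.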 To be noted: higher = more signal.
Assay [12] in a line: growth effects on S. cerevisiae YJM789 – YJM789 clinical isolate, OD600, 24 h, basal, primary screen (AID 1089).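 Note: growth of clinical yeast isolate S. cerevisiae YJM 789 seeded 1000 cells per well; test concentration not given here.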 The note with it: higher = more signal, called active from +8 up or from −8 down.
Assay [13] in a line: S. pombe growth modifiers, basal conditions – strain 972, OD600, 24 h, no modulator, primary screen (AID 1090).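 Note: basal condition with compound alone and no growth modifier present; test concentration not given here.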 To be noted: S. pombe 972 growth, higher = more signal, called active from +8 up or from −8 down.
Assay [14] is described as follows: budding yeast growth modifiers under rapamycin – strain BY4716, OD600, 96 h, primary screen (AID 1091). Note: test concentration not given here. To be noted: S. cerevisiae BY4716 + rapamycin, higher = more signal, called active from +8 up or from −8 down.
In assay [15] the target is Torsin-1A-interacting protein 2 (Homo sapiens) (UniProt Q8NFQ8). Description: small molecules binding lysate-expressed LULL1 – cell lysate, human LULL1 lysate, 635/667 nm fluorescence, primary screen (AID 1092).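 Note: score merges per-feature 667 nm fluorescence with signal-to-noise.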 To be noted: small-molecule microarray, hLULL1 lysate binding, 635 nm fluorescence; higher = more signal.
A short description of assay [16]: optical density change of DRC41 E. coli – strain DRC41, OD650, 24 h, E. coli filamentation project, primary screen (AID 1093).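 Note: MC1000 strain lacking acrAB efflux and sulA so SOS filamentation is blocked; test concentration not given here.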 The note with it: E. coli DRC41 growth, higher = more signal, called active from +8 up or from −8 down.
Assay [17] in a line: probe aLefty2 binding to arrayed compounds – biochemical, biotinylated probe, 635/667 nm fluorescence, primary screen (AID 1094).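 Note: score merges spot fluorescence near 667 nm with spot signal-to-noise ratio.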 The note with it: small-molecule microarray, higher = more signal.
Assay [18] relates to Noggin (protein binding on small-molecule microarray). Nature of the assay: small molecules binding Noggin protein – biochemical, 635/667 nm fluorescence, primary screen (AID 1095).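 Note: score merges 667 nm feature fluorescence with signal to noise over triplicate slides.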 To be noted: 635 nm fluorescence, higher = more signal.
Assay [19] deals with Neurogenic locus notch homolog protein 3 (Homo sapiens) (UniProt Q9UM47). Description: small molecules binding NOTCH3 protein – biochemical, 635/667 nm fluorescence, primary screen (AID 1096). The note with it: small-molecule microarray, 635 nm fluorescence, higher = more signal.
Assay [20] is described as follows: probe aEGFR binding to arrayed compounds – biochemical, biotinylated probe, 635/667 nm fluorescence, primary screen (AID 1097).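 Note: probe is a biotinylated anti-EGFR antibody binding compounds printed on slides; score combines fluorescence near 667 nm and signal to noise of each spot.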 The note with it: small-molecule microarray, higher = more signal.

Sequence of Pro-neuregulin-1, membrane-bound isoform (Homo sapiens) (Q02297 whole entry, looked up, the tested form may be a part, canonical isoform): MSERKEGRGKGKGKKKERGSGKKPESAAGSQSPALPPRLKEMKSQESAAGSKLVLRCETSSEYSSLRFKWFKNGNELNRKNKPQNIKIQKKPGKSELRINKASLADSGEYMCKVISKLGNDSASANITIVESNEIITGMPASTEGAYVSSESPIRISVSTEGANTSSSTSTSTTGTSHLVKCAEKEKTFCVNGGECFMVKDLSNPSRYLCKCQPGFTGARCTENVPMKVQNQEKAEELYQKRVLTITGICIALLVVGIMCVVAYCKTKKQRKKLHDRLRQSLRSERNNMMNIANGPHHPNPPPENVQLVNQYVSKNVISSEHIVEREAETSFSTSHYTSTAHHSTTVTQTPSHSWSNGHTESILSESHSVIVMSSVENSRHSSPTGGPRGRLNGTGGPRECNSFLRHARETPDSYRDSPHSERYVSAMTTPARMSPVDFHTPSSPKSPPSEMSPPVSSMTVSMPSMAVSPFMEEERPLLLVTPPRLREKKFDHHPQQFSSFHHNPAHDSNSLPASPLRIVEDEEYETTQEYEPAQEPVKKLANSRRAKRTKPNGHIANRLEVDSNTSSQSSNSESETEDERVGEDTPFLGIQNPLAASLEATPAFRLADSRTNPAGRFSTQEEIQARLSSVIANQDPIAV
Sequence of Neurogenic locus notch homolog protein 3 (Homo sapiens) (Q9UM47 whole entry, looked up): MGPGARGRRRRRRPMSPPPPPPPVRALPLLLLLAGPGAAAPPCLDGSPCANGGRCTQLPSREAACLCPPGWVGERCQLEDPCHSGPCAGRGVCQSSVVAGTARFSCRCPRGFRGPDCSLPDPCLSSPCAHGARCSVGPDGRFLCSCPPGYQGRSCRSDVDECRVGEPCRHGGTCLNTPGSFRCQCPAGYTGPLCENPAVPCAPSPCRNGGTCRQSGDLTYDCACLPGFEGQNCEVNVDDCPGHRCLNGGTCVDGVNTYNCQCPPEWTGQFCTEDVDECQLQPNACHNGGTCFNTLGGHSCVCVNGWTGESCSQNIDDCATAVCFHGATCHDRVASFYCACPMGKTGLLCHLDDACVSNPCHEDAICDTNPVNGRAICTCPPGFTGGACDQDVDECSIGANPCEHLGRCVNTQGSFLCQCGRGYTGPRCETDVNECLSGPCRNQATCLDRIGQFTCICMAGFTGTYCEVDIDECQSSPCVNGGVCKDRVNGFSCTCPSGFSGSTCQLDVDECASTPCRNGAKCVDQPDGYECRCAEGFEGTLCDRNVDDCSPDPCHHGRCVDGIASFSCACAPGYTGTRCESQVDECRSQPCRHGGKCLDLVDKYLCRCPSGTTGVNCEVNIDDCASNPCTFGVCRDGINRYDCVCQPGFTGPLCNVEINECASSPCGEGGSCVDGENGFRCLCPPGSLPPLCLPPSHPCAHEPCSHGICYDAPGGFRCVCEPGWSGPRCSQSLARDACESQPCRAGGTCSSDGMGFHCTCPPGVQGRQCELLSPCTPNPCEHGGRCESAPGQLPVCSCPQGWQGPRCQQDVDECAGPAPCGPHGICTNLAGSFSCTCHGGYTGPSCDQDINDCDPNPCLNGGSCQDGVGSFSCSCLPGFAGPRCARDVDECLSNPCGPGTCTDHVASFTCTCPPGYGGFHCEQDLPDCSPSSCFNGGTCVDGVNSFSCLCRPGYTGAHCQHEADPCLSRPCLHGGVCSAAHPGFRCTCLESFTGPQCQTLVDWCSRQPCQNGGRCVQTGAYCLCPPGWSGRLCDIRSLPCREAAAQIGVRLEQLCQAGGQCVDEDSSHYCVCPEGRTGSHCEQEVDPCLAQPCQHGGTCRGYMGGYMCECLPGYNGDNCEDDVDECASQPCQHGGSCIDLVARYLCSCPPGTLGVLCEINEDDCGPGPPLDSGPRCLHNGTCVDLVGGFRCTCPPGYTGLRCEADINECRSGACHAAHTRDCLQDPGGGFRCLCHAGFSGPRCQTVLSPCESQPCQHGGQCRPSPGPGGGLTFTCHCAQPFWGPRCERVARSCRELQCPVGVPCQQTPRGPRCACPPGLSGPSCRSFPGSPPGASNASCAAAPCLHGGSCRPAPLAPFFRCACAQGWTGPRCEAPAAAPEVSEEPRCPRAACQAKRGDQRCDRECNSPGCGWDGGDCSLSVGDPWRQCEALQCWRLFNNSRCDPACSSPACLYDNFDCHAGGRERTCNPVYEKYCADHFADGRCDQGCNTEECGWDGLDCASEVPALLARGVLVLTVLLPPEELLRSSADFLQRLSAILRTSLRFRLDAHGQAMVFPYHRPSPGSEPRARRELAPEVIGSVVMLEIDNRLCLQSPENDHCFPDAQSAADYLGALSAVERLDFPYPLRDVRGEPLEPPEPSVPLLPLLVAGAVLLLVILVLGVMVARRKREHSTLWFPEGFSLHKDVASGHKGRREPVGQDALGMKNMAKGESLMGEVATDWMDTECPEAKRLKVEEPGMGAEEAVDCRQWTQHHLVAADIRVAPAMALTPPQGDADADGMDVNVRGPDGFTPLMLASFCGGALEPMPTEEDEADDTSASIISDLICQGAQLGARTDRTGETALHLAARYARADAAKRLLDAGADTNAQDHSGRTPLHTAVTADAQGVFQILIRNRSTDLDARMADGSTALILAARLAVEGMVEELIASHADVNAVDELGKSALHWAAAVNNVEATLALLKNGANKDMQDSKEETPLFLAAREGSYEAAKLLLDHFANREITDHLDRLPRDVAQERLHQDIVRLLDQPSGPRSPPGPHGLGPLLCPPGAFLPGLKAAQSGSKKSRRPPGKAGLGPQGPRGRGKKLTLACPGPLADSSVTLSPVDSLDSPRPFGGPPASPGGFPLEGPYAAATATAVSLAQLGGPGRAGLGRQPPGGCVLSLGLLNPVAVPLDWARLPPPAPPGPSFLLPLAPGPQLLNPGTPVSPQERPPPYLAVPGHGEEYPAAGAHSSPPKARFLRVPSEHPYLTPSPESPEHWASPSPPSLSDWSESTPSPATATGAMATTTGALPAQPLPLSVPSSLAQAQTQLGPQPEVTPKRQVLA
Sequence of Torsin-1A-interacting protein 2 (Homo sapiens) (Q8NFQ8 whole entry, looked up): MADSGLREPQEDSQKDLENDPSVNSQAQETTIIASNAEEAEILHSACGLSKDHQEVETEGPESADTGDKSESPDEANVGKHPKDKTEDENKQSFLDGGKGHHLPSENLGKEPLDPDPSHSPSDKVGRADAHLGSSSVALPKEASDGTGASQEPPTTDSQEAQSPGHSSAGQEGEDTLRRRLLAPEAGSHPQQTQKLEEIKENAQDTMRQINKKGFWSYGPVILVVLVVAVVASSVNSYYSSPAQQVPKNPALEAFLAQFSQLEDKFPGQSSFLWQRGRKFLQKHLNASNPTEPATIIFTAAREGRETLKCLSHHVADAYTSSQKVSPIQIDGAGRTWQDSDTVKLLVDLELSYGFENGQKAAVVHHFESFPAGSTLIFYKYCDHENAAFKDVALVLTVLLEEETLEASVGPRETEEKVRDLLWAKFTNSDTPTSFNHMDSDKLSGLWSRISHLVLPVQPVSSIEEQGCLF

Consider `COCCOC(=O)N1C(=O)[C@@]2(c3cc(C#CCC(C(=O)OC)C(=O)OC)ccc31)[C@H](c1ccc(OCCO)cc1)N1[C@H](c3ccccc3)[C@H](c3ccccc3)OC(=O)[C@H]1[C@@H]2C(=O)N1CCN(c2ncccn2)CC1`, for which the composite z-score in assay [1] was -0.372; in assay [2], 1.32; in assay [3], -0.0431; in [4] it was 0.905; in assay [5], 1.25; in [6], 1.64. Moreover, the composite z-score in assay [7] was 1.14; in [9], 0.789; in assay [10], 0.142; in assay [11] it was 1.45; in assay [15], 3.17; in assay [17], 0.0112. Further, the composite z-score in assay [18] is 1.17; in assay [19] it was 1.07; in assay [20], 0.0397. For the same compound, the z-score in assay [8] was 0.977 (inactive); in assay [12], 1.07 (inactive); in assay [13], 0.934 (inactive); in [14], 6.44 (inactive); in assay [16], 1.75 (inactive).
On to `[N-]=[N+]=Nc1ccccc1[C@H]1OC(c2ccc(OCCCO)cc2)=N[C@@]1(CCS(=O)(=O)c1ccccc1)C(=O)N1CCCCC1`, for which the composite z-score was found to be 1.26 in assay [1]; 0.526 in assay [2]; 0.0056 in assay [3]; 0.699 in [4]; 1.43 in assay [5]; 1.46 in assay [6]. Besides, the composite z-score was 1.2 in [7]; 1.24 in assay [9]; -0.201 in assay [10]; 1.51 in assay [11]; 3.16 in assay [15]; 0.428 in assay [17]. In addition, the composite z-score in assay [18] was 0.0467; in assay [19], 1.12; in assay [20] it was 0.176. Further, the z-score in assay [8] was 1.8 (inactive); in assay [12], -0.347 (inactive); in assay [13], 0.189 (inactive); in assay [14], 2.73 (inactive); in [16], -0.413 (inactive).
Turning to `CO[C@H]1O[C@H](CO)[C@@H](OC(=O)Nc2ccccc2-c2ccccc2)[C@H](OC(=O)Nc2ccc3c(c2)OCO3)[C@@H]1OC(=O)Nc1ccc2c(c1)OCO2`, the composite z-score came out at 0.0632 in assay [1]; 0.291 in assay [2]; 0.0826 in [3]; 0.733 in [4]; 1.44 in assay [5]; 1.62 in [6]. In addition, the composite z-score in assay [7] is 1.4; in assay [9] it was 1.2; in assay [10] it was 0.141; in [11] it was 1.53; in [15], 3.16; in assay [17] it was -0.0269. The figures for the composite z-score in assay [18], in assay [19] and in [20] were 0.91, 1.07 and -0.0177, respectively. The z-score in assay [8] is 5.64 (inactive); in assay [12] it was 2.06 (inactive); in [13], 0.798 (inactive); in assay [14], 6.35 (inactive); in assay [16], 0.0976 (inactive).
On to `CCOC(=O)C[C@H]1[C@H](OC(=O)Cc2ccc3c(c2)OCO3)[C@@H](NC(=O)Cc2ccc(OC)cc2)c2cc(OCCCO)ccc2N1C(=O)c1ccccc1`, for which the composite z-score was -0.244 in assay [1]; 0.188 in assay [2]; -0.11 in [3]; 0.494 in assay [4]; 0.608 in assay [5]; 0.416 in assay [6]. Further, the composite z-score is 0.436 in assay [7]; 0.447 in [9]; -0.353 in assay [10]; 1.26 in assay [11]; 1.37 in assay [15]; -0.0846 in assay [17]. Moreover, the composite z-score in assay [18] amounted to 0.0653; in assay [19], 0.608; in assay [20], 0.0032. Besides, the z-score in [8] is -1.38 (inactive); in [12], -0.13 (inactive); in assay [13] it was 0.0145 (inactive); in assay [14], 0.234 (inactive); in [16], 1.26 (inactive).
Consider `C[n+]1ccc(CCCO)cc1`, for which the composite z-score in [1] was 1.03; in assay [2] it was 1.06; in assay [3], -0.044; in assay [4], 0.0582; in [5], -1.21; in assay [6], -0.161. The composite z-score was 1.45 in [7]; -0.311 in assay [9]; 0.837 in assay [10]; 0.618 in assay [11]; 0.427 in assay [15]; 0.181 in assay [17]. Moreover, the composite z-score was 0.436 in assay [18], -0.13 in [19] and 0.0455 in assay [20]. The z-score was 1.12 (inactive) in [8]; 0.654 (inactive) in [12]; -0.96 (inactive) in assay [13]; 0.316 (inactive) in [14]; -2.1 (inactive) in assay [16].
